The whole screen tested about 21,000 compounds, of which fewer than 10 showed an effect of 50% or more. Not all results are given here. Potency and affinity values are given separately.
The compounds below were run on Acinetobacter baumannii. Details: Concentration 32 ug.mL-1; ASSAY_TEST Inhibition of Bacterial Growth; detection method Absorption (OD600); MEDIA CAMHB; plate type 384well; NBS; CORNING #3640; time 18 hr.

Structure (SMILES) | Inhibition [%]
C#CCN(C)c1nc(NCCC2CCN(Cc3ccccc3)CC2)c(C#N)cc1C#N.Cl | -7.83
CCOC(=O)C1=C(C)Oc2nc3c(c(N)c2C1c1nccn1C)CCC3 (stereo not given) | 0.84
Nc1nc(N)c(C=O)c(-c2ccccc2)c1C=O | 5.37
Cn1ccnc1C1C2=C(CC(C)(C)CC2=O)Oc2nc3c(c(N)c21)CCCC3 (stereo not given) | -5.19
N#CC1=C(Cl)Oc2c(ccc3ccccc23)C1c1ccc([N+](=O)[O-])cc1 (stereo not given) | -15.4

Reference: ChEMBL document CHEMBL4513135, “CO-ADD screening of IQOG CSIS (Spain) compounds”
